Assay results from PubChem BioAssay.
Activity calls are given as the source filed them.

Tests used:
[1] = small molecules captured by biotinylated probe aFSTL3 – biochemical, small-molecule microarray, fluorescence 635/667, stem cell growth factor project, primary screen (AID 1064); conditions: higher = more signal;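 further: measures binding of the biotinylated anti-FSTL3 antibody to printed compounds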
[2] = binders from COS7 lysate, DM2A8 probe, primary screen, torsin A project, cell lysate, small-molecule microarray, fluorescence 635/667 (AID 1065); conditions: higher = more signal, COS7 lysate expressing mutant human TOR1A
[3] = small molecules captured by biotinylated probe aFGF2 – biochemical, small-molecule microarray, fluorescence 635/667, stem cell growth factor project, primary screen (AID 1067); conditions: higher = more signal;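 further: measures binding of biotinylated aFGF2 protein to printed compounds on slides; z-score merges feature fluorescence and signal-to-noise across triplicate slides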
[4] = small molecules captured by biotinylated probe aFGF10 – biochemical, small-molecule microarray, fluorescence 635/667, stem cell growth factor project, primary screen (AID 1071); conditions: higher = more signal;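 further: score merges 667 nm spot intensity and signal to noise from triplicate slides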
[5] = target: Neurogenic locus notch homolog protein 2 (Homo sapiens) (UniProt Q04721); test: small molecules binding Notch2 protein – biochemical, small-molecule microarray, 635 nm fluorescence, stem cell growth factors, primary screen (AID 1073); conditions: higher = more signal
Chain of Neurogenic locus notch homolog protein 2 (Homo sapiens) (Q04721 whole entry, looked up, canonical isoform): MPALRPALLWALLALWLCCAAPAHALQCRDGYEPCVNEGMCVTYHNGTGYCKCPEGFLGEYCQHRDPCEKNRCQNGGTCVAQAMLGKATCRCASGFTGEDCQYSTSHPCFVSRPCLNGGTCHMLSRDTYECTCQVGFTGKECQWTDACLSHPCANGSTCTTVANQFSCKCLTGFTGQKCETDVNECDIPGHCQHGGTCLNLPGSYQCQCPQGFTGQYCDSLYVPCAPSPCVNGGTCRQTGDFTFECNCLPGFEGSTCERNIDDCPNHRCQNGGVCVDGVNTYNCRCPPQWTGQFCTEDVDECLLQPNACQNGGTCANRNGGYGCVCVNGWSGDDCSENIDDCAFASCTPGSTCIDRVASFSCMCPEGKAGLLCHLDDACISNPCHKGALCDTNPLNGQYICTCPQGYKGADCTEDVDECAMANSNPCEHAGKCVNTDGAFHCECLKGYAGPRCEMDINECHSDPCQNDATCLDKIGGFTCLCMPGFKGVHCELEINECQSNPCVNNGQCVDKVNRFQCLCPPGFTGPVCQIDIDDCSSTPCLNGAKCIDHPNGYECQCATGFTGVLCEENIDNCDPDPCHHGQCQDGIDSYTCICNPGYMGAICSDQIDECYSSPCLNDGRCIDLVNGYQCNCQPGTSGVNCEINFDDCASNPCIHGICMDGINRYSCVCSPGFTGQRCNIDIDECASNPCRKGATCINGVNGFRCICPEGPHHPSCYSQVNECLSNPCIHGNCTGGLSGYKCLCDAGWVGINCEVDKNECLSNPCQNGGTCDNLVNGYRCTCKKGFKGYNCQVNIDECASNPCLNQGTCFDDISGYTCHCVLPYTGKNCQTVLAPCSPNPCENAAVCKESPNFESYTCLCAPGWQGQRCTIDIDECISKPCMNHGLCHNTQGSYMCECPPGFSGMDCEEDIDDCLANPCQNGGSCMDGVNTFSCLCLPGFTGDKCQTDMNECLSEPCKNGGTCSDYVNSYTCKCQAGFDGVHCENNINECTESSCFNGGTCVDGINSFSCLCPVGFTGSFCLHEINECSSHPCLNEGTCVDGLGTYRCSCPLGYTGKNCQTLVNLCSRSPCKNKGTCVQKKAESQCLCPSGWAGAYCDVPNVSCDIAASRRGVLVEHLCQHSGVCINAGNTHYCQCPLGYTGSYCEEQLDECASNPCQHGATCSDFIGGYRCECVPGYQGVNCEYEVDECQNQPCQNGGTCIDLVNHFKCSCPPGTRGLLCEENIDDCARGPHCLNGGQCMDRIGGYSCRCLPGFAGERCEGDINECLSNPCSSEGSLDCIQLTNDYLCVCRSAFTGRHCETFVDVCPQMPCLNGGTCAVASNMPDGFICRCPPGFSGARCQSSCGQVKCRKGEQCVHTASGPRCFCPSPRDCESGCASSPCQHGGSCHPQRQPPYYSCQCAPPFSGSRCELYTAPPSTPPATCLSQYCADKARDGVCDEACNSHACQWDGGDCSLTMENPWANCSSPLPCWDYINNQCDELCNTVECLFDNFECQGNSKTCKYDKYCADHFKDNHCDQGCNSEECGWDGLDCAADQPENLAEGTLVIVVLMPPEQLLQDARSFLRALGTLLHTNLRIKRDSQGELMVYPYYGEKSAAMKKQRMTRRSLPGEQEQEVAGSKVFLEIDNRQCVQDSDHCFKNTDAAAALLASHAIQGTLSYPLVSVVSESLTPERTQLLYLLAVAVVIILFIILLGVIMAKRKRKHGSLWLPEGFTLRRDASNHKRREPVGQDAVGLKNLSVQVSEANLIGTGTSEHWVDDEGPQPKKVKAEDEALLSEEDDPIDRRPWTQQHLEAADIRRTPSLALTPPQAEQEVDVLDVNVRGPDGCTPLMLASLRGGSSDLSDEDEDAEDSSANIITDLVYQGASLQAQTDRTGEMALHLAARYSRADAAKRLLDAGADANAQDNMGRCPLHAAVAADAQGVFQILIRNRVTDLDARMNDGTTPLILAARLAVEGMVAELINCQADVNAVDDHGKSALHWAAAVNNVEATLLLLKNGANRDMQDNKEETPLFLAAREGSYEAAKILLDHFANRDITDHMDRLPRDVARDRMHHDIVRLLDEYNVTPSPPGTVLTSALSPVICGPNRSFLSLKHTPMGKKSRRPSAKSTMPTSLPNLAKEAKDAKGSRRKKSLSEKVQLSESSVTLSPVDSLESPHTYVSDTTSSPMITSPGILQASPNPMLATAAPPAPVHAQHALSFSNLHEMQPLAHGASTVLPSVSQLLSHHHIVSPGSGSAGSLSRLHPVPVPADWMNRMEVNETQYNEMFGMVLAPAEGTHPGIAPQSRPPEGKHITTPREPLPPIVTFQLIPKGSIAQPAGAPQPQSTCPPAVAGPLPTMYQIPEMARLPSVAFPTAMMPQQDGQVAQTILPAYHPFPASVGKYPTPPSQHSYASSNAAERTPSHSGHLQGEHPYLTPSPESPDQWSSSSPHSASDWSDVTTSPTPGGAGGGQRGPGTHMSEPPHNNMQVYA

[6] = target: Pro-neuregulin-1, membrane-bound isoform (Homo sapiens) (UniProt Q02297); test: small molecules binding neuregulin-1 protein – biochemical, small-molecule microarray, fluorescence 635/667, psychiatric disease protein project, primary screen (AID 1075); conditions: NRG1 binding, 635 nm fluorescence, higher = more signal;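 further: score combines 667 nm spot fluorescence with signal to noise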
Chain of Pro-neuregulin-1, membrane-bound isoform (Homo sapiens) (Q02297 whole entry, looked up, the tested form may be a part, canonical isoform): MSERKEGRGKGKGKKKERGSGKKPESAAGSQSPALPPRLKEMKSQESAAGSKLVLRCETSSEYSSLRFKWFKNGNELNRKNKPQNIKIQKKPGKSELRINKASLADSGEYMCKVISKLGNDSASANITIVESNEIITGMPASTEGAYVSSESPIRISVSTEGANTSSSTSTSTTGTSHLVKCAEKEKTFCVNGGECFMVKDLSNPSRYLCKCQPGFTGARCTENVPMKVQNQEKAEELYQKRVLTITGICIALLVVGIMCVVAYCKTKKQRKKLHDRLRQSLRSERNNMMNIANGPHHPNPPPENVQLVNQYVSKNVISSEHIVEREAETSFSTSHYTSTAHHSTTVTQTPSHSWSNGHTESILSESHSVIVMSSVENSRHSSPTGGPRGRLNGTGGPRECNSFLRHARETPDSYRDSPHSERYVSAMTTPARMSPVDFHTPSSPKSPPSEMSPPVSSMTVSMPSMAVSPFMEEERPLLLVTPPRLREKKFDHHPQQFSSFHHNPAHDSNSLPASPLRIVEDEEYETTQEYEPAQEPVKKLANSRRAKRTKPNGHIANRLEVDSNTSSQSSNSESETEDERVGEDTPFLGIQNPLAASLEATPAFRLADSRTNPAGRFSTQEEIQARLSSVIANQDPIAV

[7] = test system: Neuregulin-1 EGF-like domain; test: small molecules binding NRG1 EGF domain – biochemical, small-molecule microarray, 635 nm fluorescence, primary screen (AID 1081); conditions: higher = more signal;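 further: binding of the protein to compounds printed on small-molecule microarray slides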
[8] = FRG1 expression reporter modulators in myotubes – cell-based, C2C12 myotubes, firefly/Renilla luciferase, luminescence, FRG1 inhibition for FSHD, primary screen (AID 1084); conditions: FRG1 promoter luciferase, higher = more signal, called active from +8 up or from −8 down
[9] = small molecules captured by biotinylated probe aFST – biochemical, small-molecule microarray, fluorescence 635/667, stem cell growth factor project, primary screen (AID 1086); conditions: higher = more signal;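 further: score merges 667 nm fluorescence with signal-to-noise of each printed compound spot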
[10] = binders of probe aHhip on microarray, primary screen, stem cell growth factor project, biochemical, small-molecule microarray, fluorescence 635/667 (AID 1087); conditions: higher = more signal;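 further: score merges spot fluorescence at 667nm with spot signal to noise ratio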
[11] = test system: PRMT1 (protein arginine N-methyltransferase 1); test: small molecules binding arginine methyltransferase PRMT1 – biochemical, small-molecule microarray, 635 nm fluorescence, primary screen (AID 1088); conditions: higher = more signal;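 further: binding of Prmt1 protein to compounds spotted on small-molecule microarray slides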
[12] = growth effects on S. cerevisiae YJM789 – YJM789 clinical isolate, OD600, 24 h, basal, primary screen (AID 1089); conditions: higher = more signal, called active from +8 up or from −8 down;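 further: growth of clinical yeast isolate S. cerevisiae YJM 789 seeded 1000 cells per well; test concentration not given here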
[13] = S. pombe growth modifiers, basal conditions – strain 972, OD600, 24 h, no modulator, primary screen (AID 1090);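 further: basal condition with compound alone and no growth modifier present; test concentration not given here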; conditions: S. pombe 972 growth, higher = more signal, called active from +8 up or from −8 down
[14] = budding yeast growth modifiers under rapamycin – strain BY4716, OD600, 96 h, primary screen (AID 1091); further: test concentration not given here; conditions: S. cerevisiae BY4716 + rapamycin, higher = more signal, called active from +8 up or from −8 down
[15] = target: Torsin-1A-interacting protein 2 (Homo sapiens) (UniProt Q8NFQ8); test: small molecules binding lysate-expressed LULL1 – cell lysate, human LULL1 lysate, 635/667 nm fluorescence, primary screen (AID 1092); conditions: small-molecule microarray, hLULL1 lysate binding, 635 nm fluorescence; higher = more signal;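 further: probe is lysate of COS7 cells overexpressing human LULL1; score merges per-feature 667 nm fluorescence with signal-to-noise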
Chain of Torsin-1A-interacting protein 2 (Homo sapiens) (Q8NFQ8 whole entry, looked up): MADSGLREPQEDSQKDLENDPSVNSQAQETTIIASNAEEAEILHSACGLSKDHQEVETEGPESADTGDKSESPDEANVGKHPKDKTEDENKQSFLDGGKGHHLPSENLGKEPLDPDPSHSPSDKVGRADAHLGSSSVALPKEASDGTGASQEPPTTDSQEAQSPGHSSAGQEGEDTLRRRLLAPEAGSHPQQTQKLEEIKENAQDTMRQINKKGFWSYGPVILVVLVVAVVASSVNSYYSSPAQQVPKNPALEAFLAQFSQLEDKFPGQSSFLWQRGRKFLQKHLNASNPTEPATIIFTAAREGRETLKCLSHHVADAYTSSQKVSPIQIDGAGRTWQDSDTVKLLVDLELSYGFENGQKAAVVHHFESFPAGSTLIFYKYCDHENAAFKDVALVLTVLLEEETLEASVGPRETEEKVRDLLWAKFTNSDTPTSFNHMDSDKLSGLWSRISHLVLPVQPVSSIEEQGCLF

[16] = optical density change of DRC41 E. coli – strain DRC41, OD650, 24 h, E. coli filamentation project, primary screen (AID 1093);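 further: MC1000 strain lacking acrAB efflux and sulA so SOS filamentation is blocked; test concentration not given here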; conditions: E. coli DRC41 growth, higher = more signal, called active from +8 up or from −8 down
[17] = probe aLefty2 binding to arrayed compounds – biochemical, biotinylated probe, 635/667 nm fluorescence, primary screen (AID 1094); conditions: small-molecule microarray, higher = more signal;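 further: score merges spot fluorescence near 667 nm with spot signal-to-noise ratio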
[18] = test system: Noggin (protein binding on small-molecule microarray); test: small molecules binding Noggin protein – biochemical, 635/667 nm fluorescence, primary screen (AID 1095); conditions: 635 nm fluorescence, higher = more signal;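 further: score merges 667 nm feature fluorescence with signal to noise over triplicate slides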
[19] = target: Neurogenic locus notch homolog protein 3 (Homo sapiens) (UniProt Q9UM47); test: small molecules binding NOTCH3 protein – biochemical, 635/667 nm fluorescence, primary screen (AID 1096); conditions: small-molecule microarray, 635 nm fluorescence, higher = more signal
[20] = probe aEGFR binding to arrayed compounds – biochemical, biotinylated probe, 635/667 nm fluorescence, primary screen (AID 1097); conditions: small-molecule microarray, higher = more signal;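 further: probe is a biotinylated anti-EGFR antibody binding compounds printed on slides; score combines fluorescence near 667 nm and signal to noise of each spot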

Row | Compound | composite z-score [1] | composite z-score [2] | composite z-score [3] | composite z-score [4] | composite z-score [5] | composite z-score [6] | composite z-score [7] | z-score [8] | composite z-score [9] | composite z-score [10] | composite z-score [11] | z-score [12] | z-score [13] | z-score [14] | composite z-score [15] | z-score [16] | composite z-score [17] | composite z-score [18] | composite z-score [19] | composite z-score [20]
1 | COCCOC(=O)N1C(=O)[C@@]2(c3cc(C#Cc4ccc(OC)cc4)ccc31)[C@H](c1ccc(OCCO)cc1)N1[C@H](c3ccccc3)[C@H](c3ccccc3)OC(=O)[C@H]1[C@@H]2C(=O)NC[C@H](O)c1ccccc1 | 1.48 | 0.628 | 0.005 | 0.703 | 1.15 | 0.455 | 1.2 | 0.848 (inactive) | 0.919 | 0.28 | 1.5 | 3.3 (inactive) | 2.29 (inactive) | 7.99 (inactive) | 2.31 | 0.0136 (inactive) | 0.3 | 0.729 | 1.1 | 0.259
2 | COC(=O)[C@@]1(Cc2ccc(F)cc2)[C@H]2c3cc(C(=O)N(C)C)n(CCc4ccc(O)c(O)c4)c3C[C@H]2CN1C(=O)c1ccccc1 | -0.0383 | -0.134 | 0.187 | 0.876 | 1.68 | 0.562 | 1 | 0.115 (inactive) | 0.662 | -0.374 | -0.0562 | 0.278 (inactive) | 0.955 (inactive) | 0.987 (inactive) | 2.56 | -0.365 (inactive) | 0.534 | -0.601 | 0.498 | 0.253
3 | O=C1C[C@@](C(=O)NC2CC2)(c2ccc([N+](=O)[O-])cc2)[C@@H](c2ccc(CO)cc2)N1C1CCCCC1 | -0.281 | 0.286 | 0.0626 | 0.907 | 0.804 | 1.81 | 1.3 | -0.534 (inactive) | 0.832 | 0.164 | 1.52 | -1.19 (inactive) | -2.19 (inactive) | -2.54 (inactive) | 3.12 | 0.778 (inactive) | -0.0139 | 1.74 | 1.07 | -0.0828
